In PubChem BioAssay AID2279 (Southern Research Specialized Biocontainment Screening …, 2010):
Measured potencies and affinities stand elsewhere.

Assay: CCR5-tropic HIV-1 fusion blockers – cell-based, CCR5-tropic Env, dose response (AID 2279)
Settings: CCR5-tropic HIV-1 Env, reporter read-out; series mostly up to 50 µM; inhibition: at the top concentration; call rule not given here

inhibition, inactive:
CCCCCCc1c(C)c2ccc(OCC(=O)N[C@@H](Cc3ccccc3)C(=O)O)cc2oc1=O -3.71%, O=C(O)CN1C(=O)/C(=C\c2ccccc2OCc2ccc(Cl)cc2Cl)SC1=S -1.58%, Cc1cc(Cl)ccc1OC(C)C(=O)Nc1ccc(C(=O)Nc2ccccc2C(=O)O)cc1 (centres undefined) 37.9%, CCCCCOc1ccc(C2C(C(=O)c3ccc(C)o3)=C(O)C(=O)N2c2cc(C)on2)cc1 (centres undefined) 37.2%, O=C(O)c1ccc(-c2ccc(/C=C3\NC(=O)N(Cc4ccc(Cl)cc4)C3=O)o2)cc1Cl -0.7%, O=C(O)c1cc(NC(=O)c2ccc(Br)cc2)cc(NC(=O)c2ccc(Br)cc2)c1 30.4%, N#Cc1c(-c2ccccc2)nc(SCC(=O)Nc2ccc(OC(F)(F)Cl)cc2)[nH]c1=O -0.77%, COc1ccc(/C=N/NC(=O)c2[nH]c3ccc(Br)cc3c2-c2ccccc2)c(C(=O)O)c1OC 4.8%, O=C(O)CN1C(=O)/C(=C\c2cc(Br)ccc2OCc2ccc(Cl)cc2Cl)SC1=S -14.4%, N=C1/C(=C/c2ccc(-c3cccc(C(=O)O)c3)o2)C(=O)N=C2SC=C(c3ccccc3)N12 30.6%, O=C1/C(=C2\C(=O)N(Cc3ccc(F)cc3)c3ccccc32)SC(=S)N1CCS(=O)(=O)O -4.42%, O=C(O)CCN1C(=O)/C(=C\c2cccc(OCC(=O)Nc3ccc(Cl)cc3)c2)SC1=S 1.86%, O=C(O)/C(CC(=O)c1ccc(Cl)cc1)=N/Nc1ccc([N+](=O)[O-])cc1[N+](=O)[O-] -3.03%, CCN1C(=O)/C(=C\c2ccc(-c3ccc([N+](=O)[O-])cc3OC)o2)SC1=Nc1cccc(C(=O)O)c1 11.7%, O=C1NC(=Nc2ccccc2Cl)S/C1=C\c1cccc([N+](=O)[O-])c1O 4.34%, COc1cccc(-c2nc(SCC(=O)Nc3nc(-c4ccccc4)c(C)s3)[nH]c(=O)c2C#N)c1 -9.79%, Cc1ccc(S(=O)(=O)Oc2ccc(/C=C3/C(=N)N4C(=NC3=O)SN=C4S(C)(=O)=O)cc2)cc1 4.93%, COc1ccc(O)c(C(=O)c2cc(SCC(=O)O)c3nc4sc5c(c4c(=O)n3c2)CCCC5)c1 36%, O=C(O)CN1C(=O)/C(=C\c2cc(Br)ccc2OCc2ccc(Cl)cc2)SC1=S -20.9%, O=C(CN1C(=O)S/C(=C\C=C\c2ccccc2)C1=O)Nc1ccccc1C(=O)O 0.8%, O=C(CCN1C(=O)/C(=C/c2ccccc2Cl)SC1=S)Nc1ccccc1C(=O)O -4.11%, O=C(O)CSc1ncnc2c1sc1nc(-c3ccccc3)c3c(c12)CCC3 11.8%, O=C(NN1C(=O)/C(=C/c2ccc(O)cc2)SC1=S)c1ccccc1O 21%, COc1ccc(/C=C2/SC(=S)N(CC(=O)O)C2=O)cc1OCc1ccc(Cl)cc1 1.03%, O=C1N/C(=N\S(=O)(=O)c2ccccc2)S/C1=C\c1cc([N+](=O)[O-])ccc1O -8.05%, Nc1c(S(=O)(=O)O)cc(NC(=O)c2ccccc2)c2c1C(=O)c1ccccc1C2=O -0.14%, COC(=O)c1sc(-c2ccc(C(C)(C)C)cc2)cc1NC(=O)CSCC(=O)O 9.91%, Cc1cn2c(N)c(C=C3C=C(Cl)C(=O)C(Cl)=C3)c(=O)nc2s1 12.1%, COc1cc(/C=C(\C#N)c2nc3ccc(C)cc3[nH]2)cc([N+](=O)[O-])c1O -16.1%, O=C(O)CN1C(=O)/C(=C\c2cc(Br)ccc2OCc2ccc([N+](=O)[O-])cc2)SC1=S -5.78%, N#Cc1c(-c2ccccc2)nc(SCc2ccc(Cl)cc2)[nH]c1=O 7.41%, COc1ccc(-c2csc(NC(=O)CSc3nc(C)nc4sc(C(=O)O)c(C)c34)n2)cc1 -1.45%, COc1cc(/C=C2\C(=N)N3N=C(S(C)(=O)=O)SC3=NC2=O)cc(OC)c1OCCOc1cccc(C)c1 7.88%, CCOc1ccc(NC(=NCc2ccc3c(c2)OCO3)SC2CC(=O)N(c3ccc(C(=O)O)cc3)C2=O)cc1 (centres undefined) 31.2%
